From PubChem BioAssay AID1903 (Southern Research Specialized Biocontainment Screening …, 2009)
Hit rate of the full screen: of about 310,000 compounds, about 1,200 (0.39%) were called active. The rule behind the calls is not given here. The list is a sample of the results. Entries with a potency or affinity are not part of this list.

Each compound was assayed against Large T antigen (Simian virus 40) (UniProt P03070) (assay: TAg ATPase/helicase activity blockers – biochemical (AID 1903)). Conditions: SV40 large T antigen ATPase/helicase inhibition assay; at 20 µM; active compounds read high.
Chain of Large T antigen (Simian virus 40) (P03070 whole entry, looked up): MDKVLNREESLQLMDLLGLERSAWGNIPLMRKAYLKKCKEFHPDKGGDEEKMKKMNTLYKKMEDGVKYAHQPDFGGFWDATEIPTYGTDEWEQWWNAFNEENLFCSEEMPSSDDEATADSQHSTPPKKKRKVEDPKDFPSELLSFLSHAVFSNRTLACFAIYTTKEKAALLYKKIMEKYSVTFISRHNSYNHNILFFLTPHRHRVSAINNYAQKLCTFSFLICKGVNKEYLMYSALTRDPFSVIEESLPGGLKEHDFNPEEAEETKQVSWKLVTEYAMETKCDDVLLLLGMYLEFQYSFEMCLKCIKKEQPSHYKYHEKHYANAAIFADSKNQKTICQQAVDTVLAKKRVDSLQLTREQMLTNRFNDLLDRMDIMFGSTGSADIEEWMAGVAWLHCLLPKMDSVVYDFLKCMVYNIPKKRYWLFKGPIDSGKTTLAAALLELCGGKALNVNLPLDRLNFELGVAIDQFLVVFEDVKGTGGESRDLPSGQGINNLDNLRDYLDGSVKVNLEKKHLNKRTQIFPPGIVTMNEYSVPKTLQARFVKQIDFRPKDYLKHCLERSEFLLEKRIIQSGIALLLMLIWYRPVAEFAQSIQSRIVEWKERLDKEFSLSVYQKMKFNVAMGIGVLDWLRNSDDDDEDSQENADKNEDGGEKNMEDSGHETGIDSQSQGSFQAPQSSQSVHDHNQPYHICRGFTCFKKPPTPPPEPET

inhibition, inactive:
CCCCn1c(N)c(N(CCOC)C(=O)COC(=O)CSc2cc(C)c3ccccc3n2)c(=O)[nH]c1=O 11.3%
Oc1ccccc1Nc1nc(NCC2CCCO2)c2ccccc2n1 (stereo unspecified) 31.9%
OCCNc1nc(Nc2ccccc2)nc2ccccc12 1.4%
OCCNc1nc(Nc2ccc(Br)cc2)nc2ccccc12 2.29%
c1ccc(Nc2nc(NCC3CCCO3)c3ccccc3n2)cc1 (stereo unspecified) 5.53%
CC(C)CSc1nc2ccccc2[nH]1 4.9%
CC(NC(=O)c1cccnc1)C(=O)N1CCCCC1 (stereo unspecified) 11.9%
CC1CC1c1ccc(/C=C(\C#N)C(=O)Nc2ccccc2Cl)o1 (stereo unspecified) 19.3%
O=C(Cn1c(O)c(/C=C2\C=Nc3ccc(Br)cc32)sc1=O)N1CCCC1 2.37%
O=C(Nc1ccccc1F)c1ccc(CN2CCc3ccccc3C2)cc1 -1.04%
CC(C)c1cccc(C(C)C)c1NC(=O)CN1C(=O)NC2(CCCC2)C1=O 1.52%
c1ccc(C(c2nnnn2C2CCCC2)N2CCN(c3ccccc3)CC2)cc1 (stereo unspecified) 11.2%
c1cc(C(c2nnnn2C2CCCC2)N2CCOCC2)ccn1 (stereo unspecified) 4.22%
CC(C)(C)n1nnnc1C(c1ccncc1)N1CCCCCC1 (stereo unspecified) 17.8%
CCC(C)(C)n1nnnc1C(c1ccc2ncccc2c1)N1CCCCCC1 (stereo unspecified) 3.78%
c1ccc(C(c2ccccc2)N2CCN(C(c3ccccn3)c3nnnn3C3CCCC3)CC2)cc1 (stereo unspecified) -0.29%
c1ccc(C(c2nnnn2C2CCCC2)N2CCCCCC2)nc1 (stereo unspecified) 4.88%
CCC(C)(C)n1nnnc1C(c1ccc2ncccc2c1)N1CCN(c2nc3ccccc3s2)CC1 (stereo unspecified) 9.88%
CC(C)(C)n1nnnc1C(c1cccnc1)N1CCN(c2ccccc2)CC1 (stereo unspecified) 3.3%
Cc1nn(CC(=O)N/N=C/c2cccs2)c(C)c1[N+](=O)[O-] 11.7%
O=C(Nc1ccc(N2CCN(C(=O)c3ccccc3F)CC2)cc1)c1ncn[nH]1 8.25%
Cc1ccc2nc(Cl)c(/C=N/NC(=O)CN3CCOCC3)cc2c1 11.5%
COc1ccc(C(Nc2ccccn2)c2c(NC(=O)c3ccco3)sc(C)c2C)cc1 (stereo unspecified) 14.4%
Cc1cc(C)n(CC(=O)NC2CCCc3c2cnn3-c2ccc(C)c(C)c2)n1 (stereo unspecified) 2.04%
CC(C)C(CCN1C(=O)c2ccccc2C1=O)c1ccco1 (stereo unspecified) 16.2%
CCCN(C(=O)CCSc1ccc(F)cc1)c1c(N)n(Cc2ccccc2)c(=O)[nH]c1=O 5.85%
CCCCCCC(=O)Nc1nnc(CC)s1 4.74%
COc1ccc(CC(=O)N/N=C/c2sccc2C)cc1 4.71%
O=C(Nc1cccc2ccccc12)N1CC=CCC1 5.64%
CCOc1ccc(C(=O)NC(=S)Nc2ncccc2C)cc1[N+](=O)[O-] 5.78%
COc1ccc(-c2noc(N3CCCC(C(=O)Nc4ccc(F)cc4F)C3)n2)cc1 (stereo unspecified) 5.72%
O=C1N/C(=C/c2ccc(Br)s2)C(=O)N1c1ccccc1 8.81%
CC1=NN(c2ccc(C)cc2)C(=O)/C1=C\c1ccc(Br)s1 -1.11%
Cc1ccc(S(=O)(=O)N2CCCCC2)cc1C(=O)NC1CC(C)(C)NC(C)(C)C1 13.5%
COC(=O)C1=C(O)/C(=C\c2ccc(OCC(=O)Nc3ccccc3OC)cc2)N=C1C -3.54%
CCOC(=O)C1=C(O)/C(=C/c2cc(OC)c(OC)c(OC)c2)N=C1C 3.44%
COC(=O)C1=C(O)/C(=C\c2sccc2C)N=C1C 10.2%
CCOC(=O)C1=C(O)/C(=C\c2ccc(OC)c(OC)c2)N=C1C 4.98%
COC(=O)C1=C(O)/C(=C\c2ccc(OCC(=O)Nc3ccc(OC)cc3)cc2)N=C1C 7.17%
COC(=O)C1=C(O)/C(=C\c2ccc(OCC(=O)Nc3ccccc3)cc2)N=C1C 4.47%
C=CCc1cccc(CNc2nc3ccccc3n2CCN2CCOCC2)c1O -5.32%
O=C(/C=C/c1cccc(Br)c1)NC1CCN(Cc2ccccc2)CC1 7.35%
Oc1ccccc1N=Cc1sc2ccccc2c1Cl 19.7%
CSc1ccccc1NC(=O)CSc1nncs1 14.5%
CN(C(=O)C1CCCO1)c1nnc(-c2ccccn2)s1 (stereo unspecified) 8.98%
CC(=O)c1ccc(NC(=O)Cn2nc(C)c([N+](=O)[O-])c2C)cc1 4.55%
CN1CC(=O)N(CC(=O)Nc2ccc(N(C)C)cc2)c2ccccc2C1=O 37.1%
Cc1nn(CC(=O)Nc2ccc(S(=O)(=O)N(C)C)cc2)c(C)c1[N+](=O)[O-] 10.9%
O=C(CN1CCCC1)Nc1ccc(F)cc1 -4.88%
Cc1ccc(NC(=O)CC2NCCNC2=O)cc1 (stereo unspecified) 5.94%
CCc1ccc(NC(=O)CC2NCCNC2=O)cc1 (stereo unspecified) 8.15%
CCN(CC)c1ccc(NC(=O)CN2CCN(CC(=O)Nc3ccc(F)cc3)CC2)cc1 26.9%
CN(C)c1ccc(NC(=O)CN2C(=O)CC(c3ccccc3)=Nc3ccccc32)cc1 47%
CC12CCC(c3n[nH]c(=S)nc31)C2(C)C (stereo unspecified) 24.4%
Cc1ccc(SCC(=O)OCC(=O)NC2CCCCCC2)cc1 12.4%
O=C(CNC(=O)C12CC3CC(CC(C3)C1)C2)NC1=NCCS1 14.4%
Cn1ccc(C(=O)Oc2ccc(C(=O)Nc3ccc(F)cc3F)cc2)n1 1.18%
O=C(COC(=O)c1ccc(Cl)nc1)NCCNC(=O)COC(=O)c1ccc(Cl)nc1 14.5%
CC(=O)C1=C(O)C(=O)N(c2ccc(O)cc2)C1c1ccc(C)cc1 (stereo unspecified) 23.3%
Cn1cc(C(=O)Nc2ccc(F)c(Cl)c2)cn1 8.31%
COc1cccc(S(=O)(=O)Nc2ccc(C(=O)N3CCCCCC3)cc2)c1 -1.76%
